# Compound activity as filed in PubChem.
# SARS PLP yeast – inhibitors of SARS-CoV papain-like protease in yeast | Potency, µM (series often up to 32.9 µM), for inactives: top-dose activity, positive = growth rescue, most hits filed as activators | 330,000 compounds, 0.19% hits | S. cerevisiae expressing SARS-CoV PLpro, growth rescue | AID 485353; note: potency is the fitted concentration of half-maximal effect; 0% is about no effect; nearly all actives have a fitted effect of over 55% in size
# Shiga toxin inh – blocks Shiga toxin action in Vero cells; AID 2315; inhibition, % at 38.7 µM; Vero cells, Shiga toxin protein synthesis inhibition reporter; 290,000 compounds, 9.2% hits; in the data active = inhibition mostly above about 28%, no sharp cut-off; inactive = mostly below about 43%; note: 0% is about no effect
# NS1 inh – inhibitors of influenza NS1 protein function | Potency, µM (series often up to 46.1 µM), for inactives: top-dose activity, positive = more growth | 270,000 compounds, 0.4% hits | AID 2326; note: potency is the fitted concentration of half-maximal effect; actives are rising curves; nearly all actives have a fitted effect of over 50% in size
#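 Read-out: OD600 growth recovery of NS1-expressing budding yeast. Cells grown overnight at 30C in -URA glucose medium, washed, resuspended and diluted 1:100 in 2% galactose assay medium, pH 6.0. Same strain lacking NS1 served as positive control.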
# LmPK inhibitor – blocks Leishmania mexicana pyruvate kinase activity. 290,000 compounds, 0.37% hits. AID 1721. purified LmPK, Kinase-Glo ATP luminescence, 1 h. Potency, µM (top dose mostly 57.5 µM), for inactives: at the top dose activity change, negative = inhibition, hits mostly inhibitors. Q27686; active = well fitted curve in the direction sought with a large enough effect; inconclusive = small, poorly fitted or top-dose-only effect, or another doubt; inactive = no such curve, though single readings can be large; an effect the other way counts as inactive or inconclusive; note: potency is the fitted concentration of half-maximal effect; % is set by controls: 0 for no effect and ±100 for the full control effect
# Target sequence (Q27686 whole entry, looked up): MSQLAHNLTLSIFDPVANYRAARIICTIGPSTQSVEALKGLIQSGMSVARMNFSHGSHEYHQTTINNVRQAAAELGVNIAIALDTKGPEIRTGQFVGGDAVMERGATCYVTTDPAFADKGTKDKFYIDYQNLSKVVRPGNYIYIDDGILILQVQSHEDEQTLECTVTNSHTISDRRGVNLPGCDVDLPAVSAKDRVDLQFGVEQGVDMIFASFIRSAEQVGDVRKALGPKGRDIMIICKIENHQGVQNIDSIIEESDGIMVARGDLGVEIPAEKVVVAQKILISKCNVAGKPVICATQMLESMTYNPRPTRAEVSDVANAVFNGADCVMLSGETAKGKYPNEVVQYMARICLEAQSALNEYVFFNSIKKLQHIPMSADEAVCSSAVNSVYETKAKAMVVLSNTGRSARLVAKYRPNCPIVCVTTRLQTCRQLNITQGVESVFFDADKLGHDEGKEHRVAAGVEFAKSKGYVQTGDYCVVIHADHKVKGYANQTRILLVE
#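 0.1 nM LmPK, 0.5 mM PEP, 0.1 mM ADP; 50 mM imidazole pH 7.2, 7 mM MgCl2, 50 mM KCl; 1 h RT. Kinase-Glo luminescence readout, normalized to no-enzyme (full inhibition) and uninhibited wells.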
# TbPYK inhibitor – T. brucei pyruvate kinase inhibition | 410,000 compounds, 0.12% hits | Potency, µM (doses to about 76.8 µM), inactives show at the highest dose activity, negative = inhibition, actives largely listed as inhibitors | TbPYK enzyme, Kinase-Glo Plus ATP luminescence, 45 min | AID 624173 | Q57TT1; active = well fitted curve in the direction sought with a large enough effect; inconclusive = small, poorly fitted or top-dose-only effect, or another doubt; inactive = no such curve, though single readings can be large; an effect the other way counts as inactive or inconclusive; note: potency is the fitted concentration of half-maximal effect; % is set by controls: 0 for no effect and ±100 for the full control effect; nearly all actives have a fitted effect of over 50% in size
#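 Readout: single end-point luminescence (Kinase-Glo Plus, 10 min). Reaction conditions were TbPYK/substrate plus 130 uM ADP, 45 min at RT, pH 7.2 TEA buffer. No-enzyme wells served as controls, and data were normalized before concentration-response fitting.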
# Cycloheximide cs – affects cycloheximide protein synthesis inhibition readout, counter-screen; cell reporter, cycloheximide protein synthesis inhibition counterscreen; max response, %; 300,000 compounds, 12% hits; in the data active = max response mostly above about 13%, no sharp cut-off; inactive = mostly below about 14%; note: read at 38.3 µM for the half of the compounds with a filed dose; 0% is about no effect
# The depositor's hits bear a star; ? = inconclusive; / = no result shown. Only a selection was taken, and hits are over-represented in it overall. Unless noted, calls come from the whole dose curve.
SMILES,SARS PLP yeast,Shiga toxin inh,NS1 inh,LmPK inhibitor,TbPYK inhibitor,Cycloheximide cs
COc1ccccc1N1CCN(C(=O)Cc2ccc(Cl)cc2)CC1,-2%,31,-25%,1%,-4%,17*
O=C(c1ccccc1Cl)N1CCC(N2CCC(C(=O)N3CCCC3)CC2)CC1,-3%,36,-1%,3%,3%,24*
CCC(=O)NC(=S)Nc1ccc(NC(=O)c2cc3ccccc3o2)c(OC)c1,-1%,30*,-1%,3%,0%,1
Nc1cc(C(=O)c2cccs2)ccc1Cl,4%,34,-3%,0%,-22%,17*
CC(=O)N1CCc2cc(C(=O)CN3CCN(c4ccccc4F)CC3)ccc21,8%,59*,-4%,12%,-2%,21*
COc1ccccc1CNC(=O)CN(C)c1nn2c(=O)cc(C)nc2s1,/,/,/,/,1%,/
Cc1noc(C)c1CCC(=O)N1CCCC(N2CCN(c3ccc(F)cc3)CC2)C1 (centres undefined),7%,-26,6%,-8%,8%,-2
O=C(NCc1ccccn1)/C(=N/O)c1ccccc1,-1%,31*,-1%,0%,?,36*
O=C(c1ccco1)N1CCN(c2nc3ccsc3c(=O)s2)CC1,-2%,49*,-8%,2%,-6%,31*
CCC[C@]1(CCc2ccccc2)CC(O)=C([C@H](CC)c2cccc(NS(=O)(=O)c3ccc(C(F)(F)F)cn3)c2)C(=O)O1,/,/,/,/,4%,/
COc1ccc(NC(=O)CCCSc2ccccc2)cc1,-4%,28,6%,7%,-8%,24*
CC(C)(C)c1cc(C(=O)NNc2cccc(Cl)c2)n(Cc2ccccc2)n1,-5%,46*,-56%,0%,3%,20*
O=C(CCc1ccccc1)Nc1ccc(NC(=O)c2ccco2)cc1,-2%,39,-13%,3%,-1%,-2
C[C@@H]1CC=C[C@H]2[C@H]1C(=O)N(Cc1ccccc1)[C@H]2c1ccc(/C=C/c2ccccc2)cc1F,-6%,-4,21%,1%,2%,-3
COc1cc2c(cc1OC)[C@@H](NC(=O)CCc1ccccc1)[C@H](O)C2,-4%,/,/,/,0%,/
CCOC(=O)CCCSc1nc(-c2ccc3c(c2)OCO3)cc(C(F)(F)F)c1C#N,14%,-10,2%,1%,4%,-2
O=C(Cc1ccccc1)NCC(=O)N/N=C/c1cccs1,-5%,-9,11%,-6%,-2%,-2
Cc1ccc(-n2nnnc2Sc2ccc(S(=O)(=O)NCCN(C)C)cc2[N+](=O)[O-])cc1,?,19,9%,3%,-18%,15
CCc1ccccc1NC(=O)c1ccc(-n2c(C)ccc2C)cc1,-3%,-7,9%,9%,2%,-2
CS(=O)(=O)N1N=C(c2ccc(Br)cc2)CC1c1ccc2c(c1)OCO2 (centres undefined),-2%,83*,9%,-15%,-4%,45*
O=c1cc(C(F)(F)F)nc(SCc2cccnc2)[nH]1,-5%,-9,6%,0%,11%,-3
O=C1COc2ccc(C(=O)COC(=O)Cc3ccsc3)cc2N1,1%,21,-5%,-3%,2%,11*
O=C(CCNS(=O)(=O)c1ccc2c(c1)CCCC(=O)N2)NCc1ccc(Cl)cc1,/,/,/,/,-3%,/
CCOc1ccc(NC(=O)CSc2nnc3scc(-c4ccc(Cl)cc4)n23)cc1,/,/,/,/,6%,/
Cn1ncc2c1ncn1nc(COc3ccc4ccccc4c3)nc21,7%,-15,4%,0%,-2%,40*
SMILES,SARS PLP yeast,Shiga toxin inh,NS1 inh,LmPK inhibitor,TbPYK inhibitor,Cycloheximide cs
Cc1cccc(N/C=C/C(=O)c2cccs2)c1C,-22%,74*,-10%,16µM*,-12%,49*
Cc1ccc(C(=O)Nc2ccc(Cl)cc2C)c(Cl)c1,0%,100*,/,4%,2%,27*
COc1ccc(/C=C(\C#N)C(=O)OCC(=O)Nc2ccc(-c3nc4ccc(C)cc4s3)cc2)cc1,0%,123*,0%,1%,-3%,28*
Cc1ccc(-c2nnc(CCC(=O)N(C)Cc3nccs3)o2)s1,0%,-6,2%,2%,-4%,-4
O=c1oc(-c2ccc([N+](=O)[O-])cc2)nc2ccc(O)cc12,-1%,3,/,?,13%,17
CN(C)CCN(Cc1ccccc1)S(=O)(=O)c1ccc(-c2cc(C(F)(F)F)on2)s1,/,/,/,/,4%,/
COc1ccc(C2(c3ccc(OC)cc3)NC(=O)N(CC(=O)Nc3ccc(C(=O)N(C)C)cc3)C2=O)cc1,-3%,-12,-14%,0%,-11%,-2
Cc1cc(C)c2cc3c(N)c(C(=O)Nc4c(C)[nH]c(=O)[nH]c4=O)sc3nc2c1,-15%,-6,1.4µM*,1%,-5%,15
COc1ccccc1CNc1ncc(-c2ccccc2)n1C,5%,40*,-4%,-3%,8%,21*
O=C(COC(=O)c1ccccc1)Nc1ccccc1Br,0%,65*,2%,1%,-6%,40*
FC(F)(F)COc1ccc(-c2nnc(SCc3ccccc3)o2)cn1,0%,-10,2%,6%,-6%,-1
COc1cc(CCC(=O)OCC(=O)NCCc2ccc(S(N)(=O)=O)cc2)cc(OC)c1OC,-4%,/,/,/,-7%,/
CCN(CC)CCn1c2c(c(SCC(=O)Nc3cccc(C(F)(F)F)c3)nc1=O)CCC2,/,/,/,/,7%,/
C=CCn1c2ccccc2c(=O)c2cc(C#CC3(O)CCCCC3)ccc21,19%,55*,-6%,4%,-2%,44*
Cc1ccc(OCC(=O)NCc2cccs2)cc1,4%,29*,-5%,0%,/,27*
CCc1nnc2c3ccccc3nc(Nc3ccc(F)c(Cl)c3)n12,/,/,/,/,0%,/
COc1cccc(-c2nc(NC(C)C)c3ccccc3n2)c1O,-22%,-6,-135%,-2%,-1%,-4
COc1ccc(OC)c(CCNC(=O)CCCn2c(=O)c3cccn3c3ccc(F)cc32)c1,/,/,/,/,-1%,/
O=C(NC1CCN(S(=O)(=O)c2ccc(F)cc2)CC1)c1cccc(F)c1,-2%,-1,8%,-4%,-4%,1
C=CCn1c(O)c(C(CC)=NCCc2ccccc2)c(=O)[nH]c1=O,-7%,-18,0%,3%,/,-2
CCNC(=O)c1ccc(CSc2ccc(Cl)cc2)cc1,-24%,55*,-24%,0%,-14%,34*
CN(C)S(=O)(=O)c1ccc(NC(=O)c2ccc3ncsc3c2)cc1,-1%,62*,-5%,-8%,1%,22
O=C(O)CSCC(=O)N(c1ccccc1)c1ccccc1,-3%,-4,-7%,2%,0%,-1
COc1ccc(N(CC(=O)O)N=O)cc1,/,/,-3%,/,/,/
COc1ccccc1NC(=S)N/N=C/c1cccc(C)c1,5%,17,-6%,2%,-4%,23*
COc1ccccc1-c1nnc(SCC(=O)N2CCCC2)o1,-18%,40*,-3%,-4%,-6%,9
COc1ccc(NC(=O)c2csc(Cc3ccccc3)n2)cc1,-30%,74,-9%,4%,-1%,43*
